“And” between values parts separate entries of the source, which are not always exact repeats. Equal entries are not always repeated. Records with an inconclusive call do not appear. The source made the active and inactive calls. Unless noted, the call rests on the fitted dose curve; in most records, active means well fitted curve in the direction sought with a large enough effect in the repeat runs; inconclusive means weak or mixed curves; inactive means no such curve, though single readings can be large; an effect the other way counts as inactive or inconclusive.
How the values were obtained:
[1] = qHTS assay for small molecule agonists of the p53 signaling pathway (AID 651631; calls by dose curve; further: nearly all actives have a fitted effect of over 15% in size; further: potency means the concentration at half of the fitted maximal effect)
Outline: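 HCT-116 cells carrying a stable p53 response element–beta-lactamase reporter were plated, rested 5 h at 37 °C, then exposed to compound in DMSO for 16 h at 37 °C; reporter activity was read as FRET substrate fluorescence after 2 h at room temperature.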

[2] = qHTS assay for small molecules that induce genotoxicity in human embryonic kidney cells expressing luciferase-tagged ATAD5 (AID 651632); further: nearly all actives have a fitted effect of over 15% in size
Outline: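 Luminescent reporter readout, HEK293T ATAD5-luc line: 16 hr drug exposure (37C, 5% CO2) followed by Amplite, 30 min RT.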

[3] = qHTS assay for small molecule agonists of the p53 signaling pathway - cell viability (AID 651633; calls by dose curve; further: series mostly up to about 83 µM; nearly all actives have a fitted effect of over 30% in size)
Outline: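 p53RE-bla cells, seeded at 4,000 per well and rested 5 h at 37 C/5% CO2, received compounds in DMSO for 16 h at 37 C. CellTiter-Glo was then added, and luminescence was read after 30 min at room temperature to gauge cytotoxicity.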

[4] = qHTS assay for small molecule disruptors of the mitochondrial membrane potential - cell viability (AID 720634; calls by dose curve;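 further: human HepG2 liver cancer cells; series mostly up to about 83 µM; nearly all actives have a fitted effect of over 20% in size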)
Outline: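 HepG2, 1 hr compound, 37 C. ATP luminescence via CellTiter-Glo, 30 min RT, same well as m-MPI.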

[5] = qHTS assay for small molecule disruptors of the mitochondrial membrane potential (AID 720635); further: potency means the concentration at half of the fitted maximal effect
Outline: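 HepG2 cells (2,000/well) attached overnight at 37C, then took compound for 1 hr at 37C, 5% CO2. Mito-MPS dye was added for 30 min; fluorescence was read at 490/535 nm (monomers) and 540/590 nm (aggregates).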

[6] = qHTS assay to test for compound auto fluorescence at 590 nm (red) in HepG2 cells (AID 720674)
Outline: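 Rose Bengal sodium served as the red fluorophore standard. HepG2 monolayers (overnight attachment, MEM with 10% FBS) were exposed to test compounds for 1 hr at 37 C and read at Ex 540/Em 590 nm.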

[7] = qHTS assay to test for compound auto fluorescence at 535 nm (green) in HepG2 cells (AID 720675)
[8] = qHTS assay to test for compound auto fluorescence at 460 nm (blue) in HEK293 cells (AID 720678)
Outline: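 Cells were seeded and left to adhere for 4-5 hr at 37C. Compounds were then pin-transferred. After an overnight incubation at 37C under 5% CO2, intrinsic fluorescence at 405/460 nm was measured and referenced to triamterene.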

[9] = qHTS assay to test for compound auto fluorescence at 590 nm (red) in HEK293 cells (AID 720679)
Outline: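 Each well held 2,000 HEK293 cells in medium containing 10% dialyzed FBS. Following 4-5 hr attachment at 37C, 23 nL test compound or DMSO was added; plates sat overnight, and red fluorescence (540/590nm) was recorded.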

[10] = qHTS assay to test for compound auto fluorescence at 535 nm (green) in HEK293 cells (AID 720680)
[11] = qHTS assay to test for compound auto fluorescence at 460 nm (blue) in HEK293 cell free culture (AID 720681)
Outline: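 Test compounds were pinned into cell-free culture medium (DMEM with 10% FBS) and fluorescence was read directly at Ex/Em 405/460 nm. Signals were expressed as fluorescence equivalents of triamterene, with DMSO vehicle as control.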

[12] = qHTS assay to test for compound auto fluorescence at 535 nm (green) in HEK293 cell free culture (AID 720682)
Outline: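 Read-out: 485/535 nm fluorescence intensity, calibrated against fluorescein. Medium only (DMEM + 10% FBS, no cells); test compound or DMSO vehicle added by pintool before plate reading.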

[13] = qHTS assay to test for compound auto fluorescence at 590 nm (red) in HEK293 cell free culture (AID 720683)
Outline: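 Tox21 10K library compounds were pinned into cell-free DMEM with 10% FBS and fluorescence was read at excitation 540 nm. Activity is expressed as Rose Bengal sodium equivalency.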

[14] = qHTS assay to test for compound auto fluorescence at 590 nm (red) in HepG2 cell free culture (AID 720684)
Outline: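 Red fluorescence (540 nm excitation, 590 nm emission) was measured after compound transfer into cell-free MEM supplemented with 10% FBS. Values are equivalencies against Rose Bengal sodium.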

[15] = qHTS assay to test for compound auto fluorescence at 460 nm (blue) in HepG2 cell free culture (AID 720685)
Outline: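 Compound (23 nL) or DMSO pinned into cell-free MEM with 10% FBS; blue fluorescence read at 405/460 nm excitation/emission, expressed as auto-fluorescence equivalency to triamterene.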

[16] = qHTS assay to test for compound auto fluorescence at 535 nm (green) in HepG2 cell free culture (AID 720686)
[17] = qHTS assay to test for compound auto fluorescence at 460 nm (blue) in HepG2 cells (AID 720687)
Outline: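 Cells (2,000/well in MEM with 10% FBS) attached overnight at 37 C, then were exposed to compound or DMSO for 1 hr at 37 C, 5% CO2. Fluorescence read at Ex/Em 405/460 nm, expressed as triamterene-equivalent signal.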

[18] = molecular target: Glucocorticoid receptor (Homo sapiens) (UniProt P04150); experiment: qHTS assay to identify small molecule agonists of the glucocorticoid receptor (GR) signaling pathway (AID 720691; active means well fitted activation curve with a large enough effect in the signal ratio in the repeat runs, not every such curve was filed as active; the % refers to the signal ratio)
Chain of Glucocorticoid receptor (Homo sapiens) (P04150 whole entry, looked up): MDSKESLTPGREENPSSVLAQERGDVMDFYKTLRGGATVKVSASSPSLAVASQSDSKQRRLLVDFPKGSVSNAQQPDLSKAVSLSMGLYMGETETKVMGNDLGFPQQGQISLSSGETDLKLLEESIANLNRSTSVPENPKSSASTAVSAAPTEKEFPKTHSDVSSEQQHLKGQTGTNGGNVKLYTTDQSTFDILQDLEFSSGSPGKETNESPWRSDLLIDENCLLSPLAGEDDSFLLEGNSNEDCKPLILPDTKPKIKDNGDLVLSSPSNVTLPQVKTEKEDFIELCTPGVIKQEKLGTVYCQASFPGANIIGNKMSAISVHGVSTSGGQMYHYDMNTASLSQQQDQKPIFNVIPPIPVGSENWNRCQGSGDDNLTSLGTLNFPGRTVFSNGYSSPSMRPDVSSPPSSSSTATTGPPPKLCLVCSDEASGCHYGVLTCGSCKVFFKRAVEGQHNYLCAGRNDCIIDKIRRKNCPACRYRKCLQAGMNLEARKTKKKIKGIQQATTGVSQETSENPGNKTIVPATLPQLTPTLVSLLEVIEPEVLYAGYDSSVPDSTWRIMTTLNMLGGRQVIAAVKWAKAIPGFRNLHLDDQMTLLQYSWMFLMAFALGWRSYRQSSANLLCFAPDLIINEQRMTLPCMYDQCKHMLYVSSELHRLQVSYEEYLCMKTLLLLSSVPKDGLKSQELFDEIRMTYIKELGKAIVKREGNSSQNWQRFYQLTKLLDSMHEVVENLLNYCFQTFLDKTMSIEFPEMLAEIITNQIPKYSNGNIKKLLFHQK
Outline: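 qHTS in GR-bla HeLa cells: 4 h settling at 37 C/5% CO2, 18 h compound incubation at 37 C, 2 h LiveBLAzer B/G FRET substrate at room temperature, fluorescence intensity measured.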

[19] = molecular target: Glucocorticoid receptor (Homo sapiens) (UniProt P04150); experiment: qHTS assay to identify small molecule antagonists of the glucocorticoid receptor (GR) signaling pathway (AID 720692; active means well fitted inhibition curve with a large enough effect in the signal ratio in the repeat runs, not every such curve was filed as active; the % refers to the signal ratio)
Outline: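 Inhibition of glucocorticoid signalling is measured in HeLa cells with a GRE-controlled beta-lactamase reporter; cells are co-treated with compound and 5 nM dexamethasone (final) for 18 h before FRET substrate readout.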

[20] = qHTS assay for small molecules that induce genotoxicity in human embryonic kidney cells expressing luciferase-tagged ATAD5 - cell viability (AID 651634; calls by dose curve; further: nearly all actives have a fitted effect of over 25% in size)
Outline: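 Viability read: CellTiter-Fluor fluorescence, 30 min at 37C. Cells: HEK293T, luciferase-tagged ATAD5. Exposure: 15.5 hr, 37C, 5% CO2, compound or DMSO vehicle.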
On the % scale 0 is the no-effect control and ±100 the full control effect.

CS(=O)(=O)c1cc(C(F)(F)F)ccc1C(=O)c1cnoc1C1CC1
inactive: Potency [1] | Potency [2] | Potency [3] | Potency [4] | Potency [5] | outcome [6] | outcome [7] | outcome [8] | outcome [9] | outcome [10] | outcome [11] | outcome [12] | outcome [13] | outcome [14] | outcome [15] | outcome [16] | outcome [17] | outcome [18] | Potency [19]

Nc1cc(Cl)ccc1O
active: Potency [1] 26.4 µM | Potency [5] 9.37 µM
inactive: Potency [2] | Potency [3] | Potency [4] | outcome [6] | outcome [7] | outcome [8] | outcome [9] | outcome [10] | outcome [11] | outcome [12] | outcome [13] | outcome [14] | outcome [15] | outcome [16] | outcome [17] | outcome [18] | Potency [19]

CNNC
inactive: Potency [1] | Potency [2] | Potency [3] | Potency [20] | Potency [4] | outcome [6] | outcome [7] | outcome [9] | outcome [10] | outcome [11] | outcome [12] | outcome [13] | outcome [14] | outcome [16] | outcome [17] | outcome [18] | Potency [19]

O=C(CCCN1CCC(n2c(=O)[nH]c3ccccc32)CC1)c1ccc(F)cc1
inactive: Potency [1] | Potency [2] | Potency [3] | Potency [4] | Potency [5] | fluorescence, relative to Rose Bengal [6] -0.608% [at 18.6 µM] | fluorescence, % of fluorescein control [7] 0.0365% [at 18.6 µM] | fluorescence, % of fluorescent control [9] 0.426% [at 18.6 µM] | fluorescence, % of fluorescein [10] 0.0703% [at 18.6 µM] | fluorescence, % of fluorescent control [11] 0.0625% [at 18.6 µM] | activity change [12] -0.0154% [at 18.6 µM] | fluorescence, % of fluorescent control [13] -0.0219% [at 18.6 µM] | fluorescence, % of Rose Bengal [14] 0.463% [at 18.6 µM] | fluorescence, % of fluorescent control [15] -0.0144% [at 18.6 µM] | fluorescence, % of fluorescein control [16] 0.027% [at 18.6 µM] | fluorescence, % of fluorescent control [17] 0.0395% [at 18.6 µM] | outcome [18] | Potency [19]

CCCCC(=O)Cl
inactive: Potency [1] | Potency [2] | Potency [3] | Potency [4] | Potency [5] | outcome [6] | outcome [7] | outcome [8] | outcome [9] | outcome [10] | outcome [11] | outcome [12] | outcome [13] | outcome [14] | outcome [15] | outcome [16] | outcome [17] | outcome [18] | Potency [19]

CCS(=O)(=O)CCSP(=O)(OC)OC
inactive: Potency [1] | Potency [2] | Potency [3] | Potency [20] | Potency [4] | outcome [6] | outcome [7] | outcome [10] | outcome [11] | outcome [12] | outcome [13] | outcome [14] | outcome [15] | outcome [16] | outcome [17] | Potency [19]

CC(C)COP(=O)(OCC(C)C)OCC(C)C
inactive: Potency [1] | Potency [2] | Potency [3] | Potency [4] | outcome [6] | outcome [7] | outcome [8] | outcome [9] | outcome [10] | outcome [11] | outcome [13] | outcome [14] | outcome [15] | outcome [16] | outcome [17] | Potency [19]

ClC(Br)Br
inactive: Potency [1] | Potency [2] | Potency [3] | Potency [20] | Potency [4] | outcome [6] | outcome [7] | outcome [9] | outcome [10] | outcome [11] | outcome [12] | outcome [13] | outcome [14] | outcome [15] | outcome [16] | outcome [18] | Potency [19]

CCC(=O)c1ccccc1
inactive: Potency [1] | Potency [2] | Potency [3] | Potency [20] | Potency [4] | outcome [6] | outcome [7] | outcome [9] | outcome [10] | outcome [11] | outcome [13] | outcome [14] | outcome [15] | outcome [16] | outcome [17]

CC(CC(C#N)(c1ccccc1)c1ccccc1)N(C)C (stereo not given)
inactive: Potency [1] | Potency [2] | Potency [3] | Potency [4] | outcome [6] | outcome [7] | outcome [9] | outcome [10] | outcome [11] | outcome [12] | outcome [13] | outcome [14] | outcome [15] | outcome [16] | outcome [17] | Potency [19]

CCN(CC)C(=O)[C@@H]1C=C2c3cccc4[nH]cc(c34)C[C@H]2N(C)C1
active: Potency [5] 8.98 µM and 6.68 µM
inactive: Potency [1] | Potency [2] | Potency [3] | Potency [4] | outcome [6] | outcome [7] | outcome [8] | outcome [9] | outcome [10] | outcome [11] | outcome [13] | outcome [14] | outcome [15] | outcome [16] | Potency [19]

N#CCCC#N
inactive: Potency [1] | Potency [2] | Potency [3] | Potency [20] | outcome [6] | outcome [7] | outcome [8] | outcome [9] | outcome [10] | outcome [11] | outcome [12] | outcome [13] | outcome [14] | outcome [16] | outcome [17]

CNC(=O)O/N=C(\C)SC
inactive: Potency [1] | Potency [2] | Potency [3] | Potency [4] | outcome [6] | outcome [7] | outcome [8] | outcome [9] | outcome [10] | outcome [11] | outcome [12] | outcome [13] | outcome [14] | outcome [16] | outcome [18] | Potency [19]

CC(C)(C)C(=O)C(Oc1ccc(Cl)cc1)n1cncn1 (stereo not given)
inactive: Potency [1] | Potency [2] | Potency [3] | outcome [6] | outcome [7] | outcome [8] | outcome [9] | outcome [10] | outcome [11] | outcome [13] | outcome [14] | outcome [15] | outcome [16] | outcome [17] | outcome [18] | Potency [19]
